Assay outcomes from PubChem.
This excerpt belongs to a sample that is enriched for hits.
Pyk2 oligo antag = blocks oligomerization of human Pyk2 in cells | Q14289 | Q293 cells, Pyk2 FERM NanoBiT luminescence; hits give low values | z-score (the deposit names both 25 µM and 10 µM) | 99,000 compounds, 0.83% hits;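 active means Z-score of -3 or lower, scaled per plate to the spread of control and sample wells; inactive means z-score above -3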;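 further: negative z-score means lost luminescence so less FERM oligomerization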
hDAT+cocaine = changed human dopamine transporter uptake under cocaine IC80; Q01959; B-score at 10 µM; 110,000 compounds, 1.3% hits; LLC-PK1 hDAT cells, [14C]-dopamine uptake with cocaine IC80; actives deviate in either direction;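 active means Z score or B-score, a plate-position-corrected score, falls beyond the plate's 99.7% confidence bounds, in either direction; inactive means both scores lie inside the 99.7% bounds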
CD11b adhes inh = CD11b/CD18-fibrinogen binding inhibition; P05107+P11215; K562 CD11b/CD18 adhesion to fibrinogen, ATPlite luminescence; Mn2+ added to activate the integrin; inhibition, % at 10 µM; 93,000 compounds, 0.54% hits; AID 1497;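 active means primary inhibition of 50% or more at 10 µM, then 40% or more on retest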
CD11b adhes enh = increases human CD11b/CD18 adhesion to fibrinogen | 93,000 compounds, 0.07% hits | activation, % at 10 µM | AID 1499 | P05107+P11215 | K562 CD11b/CD18 adhesion to fibrinogen, ATPlite luminescence;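 active means 10 µM primary screen giving 50% or more activity, confirmed by 40% or more on retest at that dose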
D1 mod = D1 dopamine receptor (human) allosteric modulation; P21728; HEK293 D1, CRE-luciferase, dopamine EC30 potentiation; actives deviate in either direction; B-score at 10 µM; 58,000 compounds, 5.9% hits;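 active means luminescence count or its row- and column-corrected plate score outside the 99.7% band of the plate's sample wells, on either side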
FAK inh = blocks human focal adhesion kinase activity. inhibition, %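 (tested at 7 µM)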. AID 727. 97,000 compounds, 0.84% hits. biochemical FAK kinase activity assay. Q05397; in the data active means inhibition above about 19%
Hits are given with their value; i = inactive; nt = no result shown.

SMILES | Pyk2 oligo antag | hDAT+cocaine | CD11b adhes inh | CD11b adhes enh | D1 mod | FAK inh
CC(C)CCOC(=O)C1C(c2ccccc2)C(C(=O)O)C1c1ccccc1 (configuration not stated) | i | i | i | i | nt | i
COc1ccc(C(C(=O)NC(C)(C)C)N(Cc2cccs2)C(=O)CCC(=O)Nc2cc(C)on2)cc1 (configuration not stated) | i | 3 | nt | nt | nt | i
CCCCOc1ccc(C(=O)Nc2ccncc2)cc1 | i | i | 96 | i | i | i
CCOC(=O)c1c(NC(=O)CSc2nnc(-c3ccccc3)n2CC)sc(C(C)=O)c1C | i | 2.51 | i | i | i | i
Cc1cc(NC(=O)CCC2CCCC2)no1 | i | i | i | i | i | i
Cn1cccc1/C=N/NC(=O)C12CC3CC(CC(C3)C1)C2 | nt | nt | i | i | nt | nt
CCOc1cc(NC(=O)c2ccco2)c(OCC)cc1NC(=O)c1cc(OC)c(OC)c(OC)c1 | i | i | i | i | -5 | i
CCCn1nc2cc(C(=O)NCc3ccc(C)cc3)ccc2c1OCC | nt | i | nt | nt | nt | i
CCCCOc1ccc(S(=O)(=O)NNC(=O)C2Cc3c(ccc4ccccc34)O2)cc1 (configuration not stated) | i | i | i | i | nt | i
CCOC(=O)c1c(C)n(CCNC(C)=O)c2ccc(O)cc12 | i | i | i | i | nt | i
COCCCNC(=O)c1cccs1 | i | 2.7 | i | i | nt | i
CCN(CC)c1ccc2c(c1)CCCN2 | nt | i | nt | nt | -3.4 | nt
COc1ccc(N2CCN(c3ncnc4c3nnn4Cc3ccccc3Cl)CC2)cc1 | i | i | nt | nt | nt | i
Clc1cc(NCc2cccs2)ccc1N1CCOCC1 | i | i | i | i | i | i
Cn1c(CN2CCCCC2)c(C#N)c2ccccc21 | i | i | i | i | -2.2 | i
Cc1ccc(C2C(C(=O)c3cc4ccccc4o3)=C(O)C(=O)N2CCCN(C)C)cc1 (configuration not stated) | nt | nt | nt | nt | i | nt
CC(=O)c1ccc(Oc2ncnc3sccc23)c(CN2CCOCC2)c1 | i | -7.94 | nt | nt | i | nt
COc1cccc(C(=O)Nc2cccnc2)c1 | nt | nt | i | i | nt | i
Cc1ccc2cccc(S(=O)(=O)N3CCN(c4cccc(Cl)c4)CC3)c2n1 | -3.1 | i | i | i | i | i
CCC1Nc2ccccc2-c2nnc(SC)nc2O1 (configuration not stated) | i | i | i | i | nt | i
CCOC(=O)c1nnn(-c2nc(N3CCCC3)nc(N3CCCC3)n2)c1-c1ccccc1 | i | nt | i | i | i | i
CC(C)NC(=O)c1ccc2c(c1)N(CC(=O)N1CCOCC1)C(=O)C(C)(C)O2 | i | i | i | i | i | i
CCc1nnc(NC(=O)CSc2nnc(-c3cc4ccccc4cc3O)n2CC)s1 | -3.04 | i | i | i | i | nt
CCn1ncc(C2=NOC(C(=O)NCc3ccc(Cl)cc3)C2)c1C (configuration not stated) | i | nt | i | i | i | nt
CCOC(=O)c1cnc(-n2nc(C)cc2C)nc1NCc1ccc2c(c1)OCO2 | i | -7 | i | i | i | i
SMILES | Pyk2 oligo antag | hDAT+cocaine | CD11b adhes inh | CD11b adhes enh | D1 mod | FAK inh
COC(=O)c1ccc(/C(O)=C(\C#N)c2nc3ccccc3s2)cc1 | i | i | 103 | i | i | i
COC(=O)C1=C(C)NC2=C(C(=O)CC(C)(C)C2)C1c1cn(Cc2ccc(Br)cc2)nc1-c1ccccc1 (configuration not stated) | -3.26 | i | i | i | nt | i
COc1ccc(/C=N/OCC(=O)Nn2c(C)nc3ccccc3c2=O)cc1 | i | nt | nt | nt | nt | nt
O=C1c2ccccc2N2C(=O)c3ccccc3[C@H]2N1c1ccccc1 | i | -2.66 | i | i | nt | i
Cc1ccc(-n2nnnc2-c2cnc(-c3cccnc3)nc2C(F)(F)F)cc1 | i | i | i | i | nt | i
CCC(=O)N1CCN(c2ccc(NC(=O)COc3ccccc3Cl)cc2)CC1 | i | i | i | i | nt | i
Nn1c(SCC(=O)NC(=O)NCc2ccco2)nnc1-c1ccc(OC(F)F)cc1 | i | nt | i | i | nt | i
O=C(N[C@@H](Cc1ccccc1)C(=O)OCc1ccccc1)c1nc[nH]c1C(=O)NCc1ccccc1 | nt | 1.61 | nt | nt | nt | nt
O=C(COC(=O)[C@H](Cc1ccccc1)NC(=O)c1ccco1)NCc1ccccc1 | i | i | i | i | nt | i
CCOc1cc(CN2CCN(C(=O)c3ccco3)CC2)ccc1OC | i | i | nt | nt | i | nt
COC(=O)C1=C(C(=O)OC)[C@@H]2N(C)c3ccc(OC)cc3[C@@]23C[C@@H](C(=O)OC)N(C(=O)c2ccc(Br)cc2)C3=N1 | nt | i | nt | nt | nt | nt
CC[C@@H](C)C(NC(=O)OC(C)(C)C)c1cn([C@@H](Cc2ccc(O)cc2)C(=O)N2CCN(C(=O)OC(C)(C)C)CC2)nn1 (some centres not stated) | nt | 2 | nt | nt | nt | nt
CC(O)c1nc2ccccc2n1Cc1nnc(-c2ccc(Cl)cc2)o1 (configuration not stated) | i | i | i | i | -4.6 | i
CN1CCN(c2nc(-c3ccncc3)nc3ccccc23)CC1 | i | i | i | i | -3.84 | i
Nc1cc(N)nc(SCC(=O)N2CCCCC2)n1 | i | i | i | i | i | i
CCOc1c2ccc(C(=O)NCc3ccc(C)cc3)cc2nn1CC | nt | 3.2 | nt | nt | nt | i
Cc1cc2nc(SCCN3CCCC3)[nH]c2cc1C | i | -7.77 | i | i | nt | nt
CCc1nc2ccccc2c(C(=O)OCC(=O)Nc2ccc(S(=O)(=O)N3CCOCC3)cc2)c1C | -4.4 | i | i | i | i | nt
Cc1ccc(-c2csc(NC(=O)CSc3nc(C)cc(=O)[nH]3)n2)cc1 | nt | 2.32 | i | i | nt | i
CCCN1C(=O)/C(=C/C=C2\N(CC)c3ccccc3C2(C)C)SC1=S | -3.03 | i | i | i | nt | i
CCn1nc(C(=O)OCC(=O)c2c[nH]c3ccccc23)c2ccccc2c1=O | i | i | i | i | -3.2 | i
Cc1cc(C)c2cc(CN(Cc3ccc4c(c3)OCO4)Cc3nnnn3Cc3ccco3)c(=O)[nH]c2c1 | i | 2.95 | i | i | i | i
O=C(NCCCNC(=O)c1cccs1)c1cccs1 | i | i | i | i | i | i
CCCCC(=O)Nc1sc2c(c1C(=O)OCC)CCC(C=O)=C2Cl | -3.04 | i | i | i | nt | i
Cc1cccc(NC(=O)CSc2nc3ccccc3c3nc(CCc4c(C)n[nH]c4C)nn23)c1 | i | 3.8 | i | i | nt | i
CCOc1ccccc1NC(=O)c1ccc(NC(=O)c2ccco2)cc1 | i | 3.9 | nt | nt | nt | i
Nc1ccc(-c2nc3ccc(N)cc3o2)cc1 | nt | i | i | i | -3.1 | i
CCOC(=O)c1cnc(-n2nc(C)cc2C)nc1NCCc1ccccc1 | i | i | i | i | i | i
CCOc1ccc(/C=N/n2c(SC)nnc2-c2ccccc2)cc1OCC | i | 3.3 | nt | nt | nt | i
